Inconclusive results are not listed. Entries that show only a call come without a potency. Active and inactive are the calls of the source. Unless noted, calls come from the whole dose curve; as a rule, active = well fitted curve in the direction sought with a large enough effect in the repeat runs; inconclusive = weak or mixed curves; inactive = no such curve, though single readings can be large; an effect the other way counts as inactive or inconclusive.
Tests used:
[1] = qHTS assay to identify small molecule antagonists of the peroxisome proliferator-activated receptor delta (PPARd) signaling pathway - cell viability counter screen (AID 743213); note: nearly all actives have a fitted effect of over 50% in size
In short: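 HEK293H cells with the PPARd UAS-bla reporter, co-treated 17 h at 37 C with compounds and L165041 (300 nM final), were lysed with CellTiter-Glo. Luminescence indicated viable cell content.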

[2] = target: Peroxisome proliferator-activated receptor delta (Homo sapiens) (UniProt Q03181); test: qHTS assay to identify small molecule antagonists of the peroxisome proliferator-activated receptor delta (PPARd) signaling pathway (AID 743215; active = well fitted inhibition curve with a large enough effect in the signal ratio in the repeat runs, not every such curve was filed as active; the % refers to the signal ratio;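 note: cells stimulated with agonist L165041 at 300 nM final during compound exposure; series mostly up to about 62 µM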)
In short: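 Plated HEK293H PPARd-bla cells rested 5 h at 37 C and 5% CO2. Compound, then agonist L165041 at 300 nM final, was added; 17 h at 37 C followed. Substrate loading, 2 h room temperature, fluorescence measured.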

[3] = qHTS assay to identify small molecule agonists of the farnesoid-X-receptor (FXR) signaling pathway - cell viability counter screen (AID 743218); note: nearly all actives have a fitted effect of over 45% in size
In short: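 Viability of FXR-bla HEK 293T cells is measured by ATP-based CellTiter-Glo luminescence following 16 h compound treatment at 37 C and a prior 2 h room-temperature beta-lactamase substrate step.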

[4] = qHTS assay to identify small molecule antagonists of the farnesoid-X-receptor (FXR) signaling pathway - cell viability counter screen (AID 743221; active = well fitted cell-killing curve with a large enough effect in the repeat runs, not every such curve was filed as active; note: nearly all actives have a fitted effect of over 50% in size)
In short: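 Quantitative HTS of the Tox21 10K library run in parallel with the beta-lactamase reporter read. HEK 293T cells carrying a UAS-driven bla reporter got compound and 50 uM CDCA (final) for 16 h; ATP-based luminescence followed.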

[5] = qHTS assay to identify small molecule agonists of the vitamin D receptor (VDR) signaling pathway - cell viability counter screen (AID 743224); note: series mostly up to about 63 µM; nearly all actives have a fitted effect of over 50% in size
In short: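 Compounds were pin-transferred onto VDR-bla cells plated 4 h earlier; following 16 h incubation at 37C, cell viability was quantified by CellTiter-Glo luminescence after 30 min at room temperature.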

[6] = qHTS assay to identify small molecule antagonists of the vitamin D receptor (VDR) signaling pathway - cell viability counter screen (AID 743225); note: nearly all actives have a fitted effect of over 50% in size
In short: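 Cells (VDR-UAS-bla HEK 293T) are plated, rested 4 h at 37C, dosed with compound and 3 nM final 1-alpha,25-dihydroxy vitamin D3, and incubated 16 h. Viability is taken from CellTiter-Glo luminescence in the reporter wells.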

[7] = qHTS assay to identify small molecule agonists of the NFkB signaling pathway (AID 1159509; active = well fitted curve in the direction sought with a large enough effect in the signal ratio in the repeat runs, not every such curve was filed as active; the % refers to the signal ratio; note: series mostly up to about 61 µM)
In short: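 Agonist activity was read as beta-lactamase-driven FRET change (460 and 530 nm emission, 405 nm excitation) following 1.5 hr substrate loading at room temperature. Beforehand, ME-180 NFkB-bla reporter cells were treated with compounds for 5 hr at 37 C.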

[8] = qHTS assay to identify small molecule agonists of the NFkB signaling pathway - cell viability counter screen (AID 1159515; calls by dose curve; note: series mostly up to about 61 µM; nearly all actives have a fitted effect of over 55% in size)
In short: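 Parallel cytotoxicity counter screen in ME-180 cells carrying an NFkB-response-element beta-lactamase reporter, 2,000 cells/well. Compound exposure lasted 5 hr at 37 C, 5% CO2. Cell viability was quantified by CellTiter-Glo luminescence.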

[9] = qHTS assay to identify small molecule agonists of the endoplasmic reticulum stress response signaling pathway (AID 1159516; active = well fitted activation curve with a large enough effect in the signal ratio in the repeat runs, not every such curve was filed as active; the % refers to the signal ratio)
In short: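 Using a HeLa line with an ESRE-driven beta-lactamase gene, agonist activity was measured by FRET substrate fluorescence (460 and 530 nm emission) after cells were treated with compounds for 5 hr at 37 C and 5% CO2.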

[10] = qHTS assay to identify small molecule agonists of the endoplasmic reticulum stress response signaling pathway - cell viability counter screen (AID 1159517; calls by dose curve)
In short: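 Cpd-treated ESRE-bla HeLa (5 hr, 37 C) → LiveBLAzer 2 hr RT → CellTiter-Glo 30 min RT → luminescence.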

[11] = qHTS assay to identify small molecule antagonists of the retinoid-related orphan receptor gamma (ROR-gamma) signaling pathway - cell viability counter screen (AID 1159520); note: nearly all actives have a fitted effect of over 50% in size
In short: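 Tet-on ROR gamma CHO cells (1,000/well) were plated 4 hr, given compounds in DMSO for 2 hr at 37 C, then induced with 1 uM final doxycycline for 16 hr. Viability was read as ATP by CellTiter-Glo luminescence after 30 min.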

[12] = target: Nuclear receptor ROR-gamma (Homo sapiens) (UniProt P51449); test: qHTS assay to identify small molecule antagonists of the retinoid-related orphan receptor gamma (ROR-gamma) signaling pathway (AID 1159521)
In short: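 RORγ antagonism is scored from reduced reporter luminescence in Tet-on CHO cells. Induction used 1 uM final doxycycline hyclate for 16 h at 37 C, following a 2 h compound exposure.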

[13] = qHTS assay to identify small molecule agonists of the AP-1 signaling pathway - cell viability counter screen (AID 1159525; calls by dose curve; note: nearly all actives have a fitted effect of over 55% in size)
In short: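 Each titration point was normalised to DMSO and tetra n-octyl ammonium bromide controls. The read was Cell Titer Glo luminescence after 30 min at RT, following 5 h compound exposure of ME-180 AP-1-bla cells at 37 °C.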

[14] = qHTS assay to identify small molecule agonists of the AP-1 signaling pathway (AID 1159526; calls by dose curve)
[15] = target: Retinoic acid receptor RXR-alpha (Homo sapiens) (UniProt P19793); test: qHTS assay to identify small molecule agonists of the RXR signaling pathway (AID 1159527; calls by dose curve; note: nearly all actives have a fitted effect of over 35% in size; note: potency is the fitted concentration of half-maximal effect)
In short: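 qHTS of the Tox21 10K library in GeneBLAzer RXR-alpha HEK 293T cells carrying a beta-lactamase reporter […]; 16 hr treatment, 9-cis retinoic acid as agonist control, FRET read-out.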

[16] = target: Vitamin D3 receptor (Homo sapiens) (UniProt P11473); test: qHTS assay to identify small molecule agonists of the vitamin D receptor (VDR) signaling pathway (AID 743222; calls by dose curve)
In short: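 Fluorescence from cleaved LiveBLAzer B/G FRET substrate served as readout. VDR-bla cells had been treated 16 h at 37C with test compounds in DMSO, following a 4 h settling period, and substrate was loaded for 2 h at RT.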

[17] = target: Vitamin D3 receptor (Homo sapiens) (UniProt P11473); test: qHTS assay to identify small molecule antagonists of the vitamin D receptor (VDR) signaling pathway (AID 743223; active = well fitted inhibition curve with a large enough effect in the signal ratio in the repeat runs, not every such curve was filed as active; the % refers to the signal ratio)
In short: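 Fluorescence from LiveBLAzer B/G FRET substrate, read after 2 h at room temperature, reflects beta-lactamase reporter activity in VDR-bla cells treated 16 h at 37C with compounds and agonist 1alpha,25-dihydroxyvitamin D3 (3 nM final).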

[18] = target: Bile acid receptor (Homo sapiens) (UniProt Q96RI1); test: qHTS assay to identify small molecule antagonists of the farnesoid-X-receptor (FXR) signaling pathway (AID 743217; active = well fitted inhibition curve with a large enough effect in the signal ratio in the repeat runs, not every such curve was filed as active; the % refers to the signal ratio)
In short: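 Screen of the Tox21 10K library in quantitative HTS format using FXR-UAS-bla HEK 293T reporter cells. Agonist chenodeoxycholic acid, 50 uM final, added with compounds; 16 h incubation at 37 °C; beta-lactamase FRET fluorescence measured.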

[19] = target: Bile acid receptor (Homo sapiens) (UniProt Q96RI1); test: qHTS assay to identify small molecule agonists of the farnesoid-X-receptor (FXR) signaling pathway (AID 743220; active = well fitted activation curve with a large enough effect in the signal ratio in the repeat runs, not every such curve was filed as active; the % refers to the signal ratio)
In short: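 FXR-UAS-bla HEK 293T cells carrying a UAS-driven beta-lactamase reporter were plated for 5 h at 37C/5% CO2, then exposed to DMSO-dissolved Tox21 10K compounds for 16 h at 37C. A LiveBLAzer B/G FRET substrate was loaded for 2 h at room temperature before fluorescence reading.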

Retinoic acid receptor RXR-alpha (Homo sapiens), sequence (P19793 whole entry, looked up): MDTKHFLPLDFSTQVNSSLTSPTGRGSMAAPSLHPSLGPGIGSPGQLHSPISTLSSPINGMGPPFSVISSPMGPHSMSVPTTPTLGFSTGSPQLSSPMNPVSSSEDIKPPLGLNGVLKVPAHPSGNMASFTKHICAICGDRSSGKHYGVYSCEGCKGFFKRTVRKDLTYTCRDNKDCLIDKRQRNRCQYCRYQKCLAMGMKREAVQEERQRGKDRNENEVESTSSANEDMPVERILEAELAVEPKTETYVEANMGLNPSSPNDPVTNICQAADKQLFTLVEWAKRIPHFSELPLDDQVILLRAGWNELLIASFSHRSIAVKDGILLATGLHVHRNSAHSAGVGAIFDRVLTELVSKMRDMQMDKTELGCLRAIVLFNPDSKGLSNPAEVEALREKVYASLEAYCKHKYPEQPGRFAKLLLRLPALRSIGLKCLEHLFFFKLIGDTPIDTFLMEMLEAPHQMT
Bile acid receptor (Homo sapiens), sequence (Q96RI1 whole entry, looked up): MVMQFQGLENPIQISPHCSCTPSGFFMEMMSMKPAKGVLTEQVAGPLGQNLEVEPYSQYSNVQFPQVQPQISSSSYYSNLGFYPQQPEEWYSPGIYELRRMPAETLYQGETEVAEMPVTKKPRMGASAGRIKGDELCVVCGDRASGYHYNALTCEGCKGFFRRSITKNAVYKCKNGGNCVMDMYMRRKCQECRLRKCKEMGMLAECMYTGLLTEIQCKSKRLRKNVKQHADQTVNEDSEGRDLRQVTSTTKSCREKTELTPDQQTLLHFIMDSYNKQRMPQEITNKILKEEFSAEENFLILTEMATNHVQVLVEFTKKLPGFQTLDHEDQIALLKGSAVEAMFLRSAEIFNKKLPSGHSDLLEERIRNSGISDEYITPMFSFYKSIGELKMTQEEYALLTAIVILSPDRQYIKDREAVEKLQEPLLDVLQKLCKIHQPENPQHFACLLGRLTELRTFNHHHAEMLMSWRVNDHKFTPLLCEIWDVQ
Vitamin D3 receptor (Homo sapiens), sequence (P11473 whole entry, looked up): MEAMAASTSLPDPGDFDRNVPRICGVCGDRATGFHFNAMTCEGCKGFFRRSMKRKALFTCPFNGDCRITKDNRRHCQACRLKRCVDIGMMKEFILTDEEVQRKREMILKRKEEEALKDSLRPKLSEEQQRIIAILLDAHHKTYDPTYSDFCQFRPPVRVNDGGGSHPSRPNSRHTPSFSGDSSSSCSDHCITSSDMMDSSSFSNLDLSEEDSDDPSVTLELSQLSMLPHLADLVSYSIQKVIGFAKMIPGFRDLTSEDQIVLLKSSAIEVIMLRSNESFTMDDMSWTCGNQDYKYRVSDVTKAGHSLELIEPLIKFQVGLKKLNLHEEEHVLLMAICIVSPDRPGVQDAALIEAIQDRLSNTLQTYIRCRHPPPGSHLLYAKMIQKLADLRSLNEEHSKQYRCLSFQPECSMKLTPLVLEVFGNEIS
Peroxisome proliferator-activated receptor delta (Homo sapiens), sequence (Q03181 whole entry, looked up): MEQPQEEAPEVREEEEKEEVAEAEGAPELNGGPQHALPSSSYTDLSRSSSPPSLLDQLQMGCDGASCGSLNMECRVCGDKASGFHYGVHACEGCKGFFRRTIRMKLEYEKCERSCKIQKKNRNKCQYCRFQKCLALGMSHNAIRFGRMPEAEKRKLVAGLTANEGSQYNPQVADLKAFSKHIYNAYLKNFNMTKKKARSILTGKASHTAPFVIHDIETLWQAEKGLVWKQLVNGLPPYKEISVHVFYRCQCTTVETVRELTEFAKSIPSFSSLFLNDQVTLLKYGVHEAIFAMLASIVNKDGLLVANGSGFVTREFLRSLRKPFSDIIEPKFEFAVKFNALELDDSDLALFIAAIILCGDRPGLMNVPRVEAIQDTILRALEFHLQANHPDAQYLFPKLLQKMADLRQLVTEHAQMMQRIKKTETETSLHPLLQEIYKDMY

Row | SMILES | Potency [1] | Potency [2] | Potency [3] | Potency [4] | Potency [5] | Potency [6] | outcome [7] | outcome [8] | outcome [9] | Potency [10] | Potency [11] | Potency [12] | Potency [13] | outcome [14] | Potency [15] | outcome [16] | outcome [17] | outcome [18] | outcome [19]
1 | CCc1ccc(C2CCNCC2)cc1 | inactive | inactive | inactive | inactive | inactive | inactive | inactive | inactive | inactive | inactive | inactive | inactive | inactive | inactive | inactive | – | – | – | –
2 | CNC(=O)Oc1ccccc1C(C)C | inactive | – | inactive | inactive | inactive | – | inactive | inactive | inactive | inactive | inactive | inactive | inactive | inactive | 49 µM (active) | inactive | – | – | –
3 | C=CCC1(C(C)CC)C(=O)NC(=O)NC1=O (centres undefined) | inactive | inactive | inactive | inactive | inactive | inactive | inactive | inactive | inactive | inactive | inactive | inactive | inactive | inactive | inactive | inactive | inactive | – | –
4 | CCCOC(=O)c1cncn1C(C)c1ccccc1 (centres undefined) | inactive | inactive | inactive | inactive | inactive | inactive | inactive | inactive | inactive | inactive | inactive | inactive | inactive | inactive | inactive | – | – | – | –
5 | CC[C@@H](CO)NC(=O)[C@@H]1C=C2c3cccc4c3c(cn4C)C[C@H]2N(C)C1 | inactive | inactive | inactive | inactive | inactive | inactive | inactive | inactive | inactive | inactive | inactive | inactive | inactive | inactive | inactive | inactive | inactive | inactive | inactive
6 | BrCCc1ccccc1 | inactive | inactive | inactive | inactive | inactive | inactive | inactive | inactive | inactive | inactive | inactive | inactive | inactive | inactive | inactive | – | – | – | –
7 | CC(C)(C1CCC(O)CC1)C1CCC(O)CC1 (centres undefined) | inactive | – | inactive | inactive | inactive | inactive | inactive | inactive | inactive | inactive | inactive | inactive | inactive | inactive | inactive | inactive | inactive | – | –
8 | CCNP(=S)(OC)O/C(C)=C/C(=O)OC(C)C (centres undefined) | inactive | – | inactive | inactive | inactive | inactive | inactive | inactive | inactive | inactive | inactive | inactive | inactive | inactive | inactive | inactive | inactive | – | –
9 | Cc1ccc2cc(C)ccc2c1 | inactive | – | inactive | inactive | inactive | inactive | inactive | inactive | inactive | inactive | inactive | inactive | inactive | inactive | inactive | inactive | – | inactive | inactive

— PubChem BioAssay (Tox21)
